Results from PMC5540273 (PLoS ONE, 2017).

Tests used:
Details in all cases: concentration: 1 μM, replicates: in singlicate; n = 1
PRKD3 = test system: PRKD3
PRKG1 = test system: PRKG1
PRKG2 = test system: PRKG2
PRKR = test system: T1, PRKR
T1 construct: gene EIF2AK2

PRKX = test system: PRKX
PRP4 = test system: PRP4
PYK2 = test system: T2, PYK2
T2 construct: gene PTK2B

QSK = test system: QSK
RAF1 = test system: RAF1
RET = test system: RET
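Further: KINOMEscan kinase panel screen.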

Compound	%Inh (PRKD3) [%]	%Inh (PRKG1) [%]	%Inh (PRKG2) [%]	%Inh (PRKR) [%]	%Inh (PRKX) [%]	%Inh (PRP4) [%]	%Inh (PYK2) [%]	%Inh (QSK) [%]	%Inh (RAF1) [%]	%Inh (RET) [%]
COc1cccc(C(=O)Nc2cccc(Oc3ccc4nc(NC(=O)C5CC5)cn4n3)c2)c1	15	0	21	0	2	0	9	0	96.8	100
Nc1ncc(-c2cccnc2)c2scc(-c3ccc4c(c3)CCN4C(=O)Cc3ccccc3)c12 [GSK683281]	18	12	25	5	23	0	35	18	11	21
c1ccc(-c2n[nH]cc2Nc2ccnc3ccccc23)nc1 [GW694077]	100	5	0	16	0	89	0	0	7	0
O=C(Nc1cccc(-c2nn3ncccc3c2-c2ccnc(Nc3ccccc3)n2)c1)c1c(F)cccc1F [GSK198271]	47	0	0	0	11	6	27	10	94.1	99.7
COc1cc2c(cc1OCCN1CCNCC1)ncc1c3ccc(C#N)cc3[nH]c21	0	0	7	9	34	38	0	52	29	35
Cn1cc(-c2ccc3c(c2)CCN3C(=O)Cc2cccc(F)c2)c2c(N)ncnc21 [GSK2603358]	2	0	4	1	14	44	0	8	9	47
C[C@@H]1CC[C@@H](C(=O)Nc2ccccc2)CN1c1cc(-c2ccc3c(N)n[nH]c3c2)nc(N)n1 [GSK2286062]	0	0	0	2	5	13	3	3	2	6
Cl.Cl.NCC(NCc1ccc(-c2ccnc3[nH]ccc23)s1)c1ccccc1 (centres unmarked) [GSK1321565]	56	97.1	97.8	0	94.2	86	9	0	2	49
FC(F)(F)c1ccc(/C=C/c2cncnc2Nc2ccc3[nH]c(Cc4ccccc4)nc3c2)cc1 [GW709199]	0	0	6	2	0	0	30	0	46	8
Cc1cccc(Nc2nc(N[C@H]3CCNC3)ncc2C(N)=O)c1.Cl [GSK2197149]	75	0	0	22	38	23	49	14	0	30
COc1cc(Nc2nccc(N3CCC(NC(=O)Nc4cccc(C(C)=O)c4)C3)n2)cc(OC)c1OC (centres unmarked) [GSK1379753]	0	0	0	0	37	14	0	0	14	0
O=C(O)C(F)(F)F.O=C(O)C(F)(F)F.O=c1[nH]ccc2nc(N[C@@H]3CCCNC3)nc(Nc3ccc(S(=O)(=O)N4CCOCC4)cc3)c12 [GSK2177277]	100	66	96.5	86	94.6	92.9	98.9	85	0	99.9
c1ccc(Oc2ccc(Nc3ccnc4cc(-c5ccc(CNCCN6CCOCC6)o5)ccc34)cc2)nc1 [GW567145]	23	1	2	0	0	36	0	17	2	5
Nc1n[nH]c2cnc(-c3ccccc3)cc12 [SB-642124]	0	0	0	0	19	18	5	0	11	0
Nc1ncnc2c1nc(-c1ccccc1)n2-c1ccccc1 [SKF-97293]	22	7	0	27	3	15	8	26	0	17
O=C(Nc1n[nH]c2nc(-c3ccc(O)cc3)ccc12)C1CC1 [SB-710363]	0	19	10	0	0	0	26	17	13	0
O=C(Nc1ccccc1F)NC1CCN(c2ccnc(Nc3ccc(F)cc3)n2)CC1 [GSK1379800]	0	15	0	0	7	45	0	1	16	4
COC(=O)Nc1nc2ccc(Oc3ccc(NC(=O)Nc4cc(C(F)(F)F)ccc4F)cc3)cc2n1C.Cl [GW692089]	5	14	5	0	0	58	0	0	85	99.5
COc1ccc(Nc2nccc(N3CCC(NC(=O)Nc4cccc(OC)c4)C3)n2)cc1 (centres unmarked) [GSK1379742]	0	0	0	0	15	12	5	6	3	7
Cl.Cl.NCC(C(=O)Nc1cc(Br)c(-c2ccnc3[nH]ccc23)s1)c1ccccc1 (centres unmarked) [GSK1269851]	41	94.6	86	0	88	83	2	15	0	32
Cc1occc1-c1ncc(OC[C@@H](N)Cc2c[nH]c3ccccc23)cc1-c1ccc2[nH]nc(C)c2c1.O=C(O)C(F)(F)F [GSK682037]	95.6	57	14	0	56	11	49	11	11	84
C[C@@H](Oc1cc(-n2cnc3cc(-c4ccnc(NCCS(C)(=O)=O)c4)ccc32)sc1C(N)=O)c1ccccc1Cl [GSK907232]	0	10	0	0	0	60	24	14	18	51
CC(=O)Nc1nc2cnc(Nc3cc(NC(=O)c4cccc(C5(C#N)CC5)c4Cl)ccc3C)nc2s1	0	0	0	0	19	6	20	0	99.2	99.6
Cc1ccc(C(=O)N2CC[C@@H](O)C2)cc1-n1c(C)cc(OCc2ccc(F)cc2F)c(Br)c1=O	7	6	0	0	0	20	2	0	25	10
NCCCC(NC(=O)c1cc(Br)c(-c2ccnc3[nH]ccc23)s1)c1ccccc1.O=C(O)C(F)(F)F.O=C(O)C(F)(F)F (centres unmarked) [GSK1287544]	53	97.8	98	0	92.5	0	0	0	0	54
Cl.c1ccc(-c2ccc3c(Nc4ccc5[nH]ncc5c4)ccnc3c2)nc1 [GW440137]	17	0	0	0	19	66	2	6	15	76
CCCCc1nn2ncccc2c1-c1ccnc(Nc2ccc(N3CCN(C)CC3)cc2)n1 [GW684941]	86	0	4	0	31	36	40	43	0	99.5
Cl.Cl.NCC(NC(=O)c1cc(-c2ccccc2)c(-c2ccnc3[nH]ccc23)s1)c1ccccc1 (centres unmarked) [GSK1321561]	38	70	18	3	76	5	0	14	18	35
CN(c1ccc(NC(=O)Nc2cc(C(F)(F)F)ccc2F)cc1)c1ccnc(Nc2ccc(S(N)(=O)=O)cc2)n1 [GW809893]	0	16	17	3	0	14	94.8	25	88	100
